Reference: PubChem BioAssay AID828 (The Scripps Research Institute Molecular Screening Center, 2007)
Hit rate of the full screen: of about 140,000 compounds, about 550 (0.39%) were called active. Shown is part of a subset that was picked to be rich in actives. Unmarked numbers belong to inactive results. No stated cut-off is given here; in the data, active means inhibition above about 27%; inactive means the rest.

Target: Galanin receptor type 2 (Homo sapiens) (UniProt O43603)
Assay: GALR2 antagonists in receptor-expressing cells, primary screen (AID 828);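 further: cells stimulated with galanin 1-16 at roughly its EC80; 0% = agonist challenge control and 100% = basal control without agonist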
Conditions: antagonist mode, at 4 µM, hits give high values

Chain of Galanin receptor type 2 (Homo sapiens) (O43603 whole entry, looked up): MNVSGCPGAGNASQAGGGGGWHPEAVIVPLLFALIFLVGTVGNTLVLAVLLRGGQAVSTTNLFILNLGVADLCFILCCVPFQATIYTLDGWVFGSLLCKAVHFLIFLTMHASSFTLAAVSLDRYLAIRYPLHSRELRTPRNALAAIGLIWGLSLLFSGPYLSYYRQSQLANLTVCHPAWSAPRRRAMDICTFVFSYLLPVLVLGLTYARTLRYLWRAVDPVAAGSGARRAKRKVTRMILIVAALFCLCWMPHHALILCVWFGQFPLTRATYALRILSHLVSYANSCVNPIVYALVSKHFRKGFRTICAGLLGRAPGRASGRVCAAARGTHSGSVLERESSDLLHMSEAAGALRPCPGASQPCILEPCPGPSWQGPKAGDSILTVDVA

Q: Which inhibition does the source give for `CN(C)CCNC(CC(=O)Nc1ccc(Cl)c(Cl)c1)C(=O)O` (centres undefined) here?
A: -5.57%

Q: How did the inhibition turn out when `O=C(CSc1nc2ccc([N+](=O)[O-])cc2[nH]1)c1ccc(Cl)cc1` was run?
A: 5.51%

Q: For `COc1ccc(N(C(=O)c2ccc(C)cc2)S(=O)(=O)c2cccs2)cc1`, which inhibition is on record?
A: 5.74%

Q: How did the inhibition turn out when `Cc1ccc(/C(N)=N/OC(=O)COc2ccc(Cl)c(C)c2)cc1` was run?
A: 7.55%

Q: For `Cc1cc(N2CCN(Cc3ccc4c(c3)OCO4)CC2)n2ncnc2n1`, which inhibition is on record?
A: -5.12%

Q: `CC(=O)NC1C(Oc2ccc(C)cc2)OC2COC(c3ccco3)OC2C1O` (centres undefined) was tested. Which inhibition did it give?
A: 11.3%

Q: Which inhibition does the source give for `O=C1Nc2ccccc2C12Nc1ccccc1S2` (centres undefined) here?
A: 6.08%

Q: Which inhibition does the source give for `COCC(C)NC(=O)c1ccc(-n2nc(C(F)(F)F)cc2-c2cccs2)cc1` (centres undefined) here?
A: -1.6%

Q: With `Fc1ccc2[nH]c3c(N4CCN(Cc5ccc6c(c5)OCO6)CC4)ncnc3c2c1` as the compound, how does the inhibition read?
A: 44.8% (active)

Q: How did the inhibition turn out when `O=S(=O)(/N=C(/Nc1ccccc1)c1ccccc1)c1cccs1` was run?
A: -10.3%

Q: For `COc1ccc(CNC(=O)CN(Cc2ccc(Cl)cc2)S(C)(=O)=O)cc1`, which inhibition is on record?
A: -0.09%

Q: How did the inhibition turn out when `CC(C)(C)NCCCOc1ccc(Cl)cc1C(C)(C)C` was run?
A: -7.15%

Q: With `COc1ccc(NS(=O)(=O)c2ccc(NC(=S)NC(=O)/C=C/c3ccc(C)cc3)cc2)nn1` as the compound, how does the inhibition read?
A: 7.84%

Q: For `COc1ccc(Cl)cc1NC(=O)[C@@H]1CCCN1C(=O)c1cccs1`, which inhibition is on record?
A: -3.13%

Q: For `Clc1ccccc1SCc1nc2ccccc2[nH]1`, which inhibition is on record?
A: 7.26%

Q: How did the inhibition turn out when `Cc1ccc(NC(=O)CSCC(=O)NC2CCCCC2)cc1` was run?
A: 4.82%

Q: How did the inhibition turn out when `CCCN(CCC)C(=S)Nc1cc(C(=O)OC)ccc1C(=O)OC` was run?
A: 0.52%

Q: `O=C(COC(=O)C1CC2C=CC1C2)Nc1ccccc1` (centres undefined) was tested. Which inhibition did it give?
A: -0.08%

Q: `CN(c1nc2ccccc2n2c(-c3ccco3)nnc12)S(=O)(=O)c1ccccc1` was tested. Which inhibition did it give?
A: 3%

Q: Which inhibition does the source give for `CN(C)S(=O)(=O)c1cccc(NC(=O)COC(=O)C2(c3ccccc3F)CCCC2)c1` here?
A: 31.7% (active)

Q: How did the inhibition turn out when `COc1ccc(Nc2nc(NCc3ccco3)nc(N/N=C/c3ccccc3Cl)n2)cc1` was run?
A: -5.3%

Q: How did the inhibition turn out when `COc1ccc(C2NC(=S)NC3=C2CCc2ccccc23)cc1OC` (centres undefined) was run?
A: -4.17%

Q: With `Cc1ccc(NC(=O)Cn2nc(C)c3ccccc3c2=O)c(C)c1` as the compound, how does the inhibition read?
A: 8.82%

Q: How did the inhibition turn out when `CCCNC(=O)c1ccc(Cl)c(Cl)c1` was run?
A: 10.1%

Q: Which inhibition does the source give for `COc1ccc(C(=O)Nc2sc(C)c(C)c2CN2CCOCC2)cc1` here?
A: 3.47%

Q: Which inhibition does the source give for `C/C(=N\Nc1ccc([N+](=O)[O-])cc1)c1ccc(-n2nncc2C(C)(C)C)cc1` here?
A: -1.64%

Q: `COc1ccc(NC(=O)CN(Cc2ccccc2)S(C)(=O)=O)cc1OC` was tested. Which inhibition did it give?
A: -9.1%

Q: For `CCN(C(=O)COC(=O)c1cc(NS(=O)(=O)c2ccc(Cl)c([N+](=O)[O-])c2)ccc1O)C1CCCCC1`, which inhibition is on record?
A: -12.1%

Q: Which inhibition does the source give for `COC(=O)N/N=C/c1ccc(-c2ccc(Cl)c(Cl)c2)o1` here?
A: -7.04%

Q: `CC[C@H]1CN2CCc3cc(OC)c(OC)cc3[C@@H]2C[C@@H]1C[C@H]1NCCc2cc(OC)c(OC)cc21` was tested. Which inhibition did it give?
A: 95% (active)

Q: Which inhibition does the source give for `Cc1ccc(-n2nc(C)c(/C=N/NC(=O)c3cccs3)c2Cl)cc1` here?
A: -3.43%

Q: With `CCCn1nc(C(=O)Nc2ccc3nc(C)sc3c2)c2ccccc2c1=O` as the compound, how does the inhibition read?
A: -3.02%

Q: `c1ccc(-c2nnc(SCc3nc4ccccc4[nH]3)o2)cc1` was tested. Which inhibition did it give?
A: 27.2% (active)

Q: With `Cc1c(C(=O)Nc2cccc(-c3nnc4n3CCCCC4)c2)oc2ccccc12` as the compound, how does the inhibition read?
A: -1.52%

Q: `O=C(Cc1cccs1)Nc1cccc(-c2nc3ccccc3[nH]2)c1` was tested. Which inhibition did it give?
A: 12.3%

Q: `Cc1cc(C)c(C#N)c(SCC(=O)NN2CC(=O)N(c3ccccc3F)CC2=O)n1` was tested. Which inhibition did it give?
A: 12.2%

Q: How did the inhibition turn out when `Cc1ccc(NC(=O)NC(=O)N(C2CCCCC2)S(=O)(=O)c2ccccc2)cc1` was run?
A: 1.91%

Q: How did the inhibition turn out when `O=C(Oc1cccc(N2C(=O)C3C4c5ccccc5C(c5ccccc54)C3C2=O)c1)c1ccco1` (centres undefined) was run?
A: 1.71%

Q: With `COC(=O)Cc1cc(=O)oc2c(C)c(O)ccc12` as the compound, how does the inhibition read?
A: 39.2% (active)

Q: Which inhibition does the source give for `Cc1nc2ccccc2nc(C)c1=NOCc1ccc(Cl)cc1Cl` here?
A: 10.4%

Q: `O=C(Nc1ccc(Cl)cc1)c1ccsn1` was tested. Which inhibition did it give?
A: 12.1%

Q: For `Cc1ccc(S(=O)(=O)/N=S(\C)C(C)C)cc1` (centres undefined), which inhibition is on record?
A: 0.24%

Q: Which inhibition does the source give for `COc1ccc(NS(=O)(=O)c2ccc(NC(=O)c3ccc(N(C)S(C)(=O)=O)cc3)cc2)cc1` here?
A: 3.65%

Q: `Cc1cc(Br)ccc1SCC(=O)OCC(=O)NCc1ccc2c(c1)OCO2` was tested. Which inhibition did it give?
A: 1.98%

Q: With `COc1ccc(OC)c(/C=C/C(=O)OCC(=O)Nc2ccc3c(c2)OCCO3)c1` as the compound, how does the inhibition read?
A: 4.33%

Q: With `Cc1nnnn1/C(=C\c1ccccc1)C(=O)OCC(=O)N1CC2(C)CC1CC(C)(C)C2` (centres undefined) as the compound, how does the inhibition read?
A: 27.3% (active)

Q: `CCCc1cc(=O)oc2c(C)c(O)c(CN3CCCCC3)cc12` was tested. Which inhibition did it give?
A: -0.41%

Q: Which inhibition does the source give for `CCOc1ccc(S(=O)(=O)N(CC(=O)NCC(F)(F)F)Cc2ccco2)cc1` here?
A: -7%

Q: Which inhibition does the source give for `CCCC/C(C)=N/NC(=O)NC1CCCCC1` here?
A: 1.57%

Q: Which inhibition does the source give for `O=C(NCCOCc1ccc(Cl)cc1)c1ncn[nH]1` here?
A: 6.29%

Q: How did the inhibition turn out when `N#Cc1ccccc1Sc1ccccc1C(=O)OCC(=O)NC1CCCCC1` was run?
A: -1.21%

Q: Which inhibition does the source give for `Cc1cccc(C(=O)NCC(=O)OCC(=O)N2CC3(C)CC2CC(C)(C)C3)c1` (centres undefined) here?
A: 1.61%

Q: For `COC(=O)c1cc(NC(=O)Cc2ccccc2[N+](=O)[O-])ccc1Cl`, which inhibition is on record?
A: 16.4%

Q: How did the inhibition turn out when `CCCCN(C)CCC(=O)Nc1ccc(Cl)cc1` was run?
A: 9.01%

Q: How did the inhibition turn out when `CCOC(=O)/C(N=Nc1cc(C(=O)O)cc(C(=O)O)c1)=C(\O)CCl` was run?
A: -4.09%

Q: `Cc1ccc(-c2nc(-c3cccnc3)sc2CC(=O)Nc2ccc(C)c(Cl)c2)cc1` was tested. Which inhibition did it give?
A: 8.6%

Q: `COc1ccccc1N1N=C(c2cccs2)CC1c1ccccc1` (centres undefined) was tested. Which inhibition did it give?
A: 32.5% (active)

Q: With `CC(Sc1nc(-c2ccccc2)cc(C(F)(F)F)n1)C(=O)Nc1ccc2c(c1)OCO2` (centres undefined) as the compound, how does the inhibition read?
A: 0.9%

Q: Which inhibition does the source give for `CCCN(CCC)c1c([N+](=O)[O-])c(=O)oc2ccccc12` here?
A: 7.9%

Q: With `O=C(COc1ccccc1F)NNC(=O)c1ccc(N2CCCCC2)c([N+](=O)[O-])c1` as the compound, how does the inhibition read?
A: -5.34%

Q: Which inhibition does the source give for `COc1cc(C(=O)NNC(=O)c2ccc(S(=O)(=O)N3CCCCC3)cc2)cc(OC)c1OC` here?
A: 9.59%

Q: For `C=CCNC(=O)COC(=O)c1ccccc1C(=O)N(C)C1CCCCC1`, which inhibition is on record?
A: -14.8%

Q: For `Cc1ccc(-n2c(C)cc(C(=O)CSc3nnc4ccccn34)c2C)cc1`, which inhibition is on record?
A: 3.5%

Q: With `O=C(N/N=C/c1ccccn1)C12CC3CC(CC(C3)C1)C2` as the compound, how does the inhibition read?
A: -0.89%

Q: With `O=C(Nn1c(SCc2ccc([N+](=O)[O-])cc2)nc2ccccc2c1=O)c1ccc(F)cc1` as the compound, how does the inhibition read?
A: -6.11%

Q: Which inhibition does the source give for `CCCOC(=O)c1c(NC(=O)c2cnn3c2NC(c2ccccc2)CC3C(F)(F)F)sc2c1CCCC2` (centres undefined) here?
A: -6.74%

Q: How did the inhibition turn out when `NS(=O)(=O)c1ccc(CCNC(=S)Nc2ccc(S(N)(=O)=O)cc2)cc1` was run?
A: 5.94%

Q: How did the inhibition turn out when `CC(=O)Nc1cc(C(=O)O)ccc1S(=O)(=O)c1ccc(Cl)cc1` was run?
A: 4.42%

Q: For `CCn1c(=O)cc(SCC(=O)NCCC2=CCCCC2)c2ccccc21`, which inhibition is on record?
A: -16%

Q: For `CCOC(=O)NC(=O)CSc1nnc(SCCC(=O)O)s1`, which inhibition is on record?
A: -4.2%

Q: Which inhibition does the source give for `Cc1ccc(-c2nc3ccccc3[nH]2)cc1N` here?
A: 4.32%

Q: How did the inhibition turn out when `C=C1c2cc(CC)ccc2NC(=O)N1c1ccc(C)cc1` was run?
A: 5.36%

Q: How did the inhibition turn out when `CCCSc1nc2[nH]ncc2c(=O)[nH]1` was run?
A: -7.72%

Q: For `COc1ccc(NC(=O)/C(Cl)=C(/Cl)S(=O)Cc2ccc(C)cc2)cn1` (centres undefined), which inhibition is on record?
A: 105% (active)
